Assay results as given in PubChem BioAssay (Tox21).
Records with an inconclusive call do not appear. Active and inactive are the calls of the source. Unless noted, calls follow the shape of the dose curve; as a rule, active = well fitted curve in the direction sought with a large enough effect in the repeat runs; inconclusive = weak or mixed curves; inactive = no such curve, though single readings can be large; an effect the other way counts as inactive or inconclusive.

What was measured:
[1] = qHTS assay to identify small molecule antagonists of the constitutive androstane receptor (CAR) signaling pathway - cell viability counter screen (AID 1224837); also: nearly all actives have a fitted effect of over 45% in size; also: potency is read from the fitted curve at half-maximal effect
How it was run: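 Counter screen run in HepG2-CYP2B6-hCAR cells: 4 hr settle, compound titration (15 concentrations) with 50 nM CITCO, 23 hr at 37 C/5% CO2, CellTiter-Fluor fluorescence.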

[2] = molecular target: Nuclear receptor subfamily 1 group I member 3 (Homo sapiens) (UniProt Q14994); experiment: qHTS assay to identify small molecule antagonists of the constitutive androstane receptor (CAR) signaling pathway (AID 1224838);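 also: HepG2 cells stably expressing hCAR with CYP2B6 luciferase reporter stimulated by CITCO; nearly all actives have a fitted effect of over 40% in size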; also: potency is read from the fitted curve at half-maximal effect
How it was run: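 Cell line: HepG2 double-stable for hCAR and CYP2B6-2.2kb reporter. Agonist: CITCO, 50 nM final. Compounds: 15 concentrations, 24 h, 37 C. Detection: ONE-Glo luminescence.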

[3] = molecular target: Nuclear receptor subfamily 1 group I member 3 (Homo sapiens) (UniProt Q14994); experiment: qHTS assay to identify small molecule agonists of the constitutive androstane receptor (CAR) signaling pathway (AID 1224839);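 also: HepG2 cells stably carrying human CAR and a CYP2B6 luciferase reporter; nearly all actives have a fitted effect of over 15% in size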
How it was run: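 Luminescent ONE-Glo read-out after 24 hr, 37 C exposure of double-stable HepG2-CYP2B6-hCAR reporter cells to a 15-point compound series, in the presence of 0.75 uM PK11195 (final).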

[4] = qHTS assay to identify small molecule antagonists of the estrogen related receptor signaling pathway with the pleiotropic PPARgamma coactivator (PGC) from Tox21 10K library - cell viability counter screen (AID 1224840; active = well fitted cell-killing curve with a large enough effect in the repeat runs, not every such curve was filed as active; also: nearly all actives have a fitted effect of over 40% in size; also: potency is read from the fitted curve at half-maximal effect)
How it was run: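 Following seeding of 2,000 PGC/ERR cells/well and 6 hours' incubation, test compounds were delivered in DMSO. The plates then sat 17.5 hours at 37 C before a fluorogenic live-cell protease reagent (CellTiter-Fluor) was read after 30 min.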

[5] = qHTS assay to identify small molecule antagonists of the estrogen related receptor signaling pathway with the pleiotropic PPARgamma coactivator (PGC) from Tox21 10K library (AID 1224841; call rule not given here; also: actives are mostly falling curves and most rising ones were filed inactive; nearly all actives have a fitted effect of over 50% in size; also: potency is read from the fitted curve at half-maximal effect)
How it was run: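 qHTS antagonist format: PGC/ERR cells, 2k/well, compound in DMSO by pin transfer after 6 h attachment, 18 h treatment at 37 C, One-Glo luminescence read at 30 min.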

[6] = qHTS assay to identify small molecule agonists of the estrogen related receptor signaling pathway with the pleiotropic PPARgamma coactivator (PGC) from Tox21 10K library (AID 1224842); also: nearly all actives have a fitted effect of over 15% in size; also: potency is read from the fitted curve at half-maximal effect
How it was run: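 Luminescence from One-Glo (30 min, room temperature) measured after PGC/ERR cells had 18 h at 37 C with pinned compound (23 nL in DMSO). Cells had been seeded at 2,000 per well and pre-incubated 6 h.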

[7] = molecular target: Thyrotropin receptor (Homo sapiens) (UniProt P16473); experiment: qHTS assay to identify small molecule agonists of the thyroid stimulating hormone receptor (TSHR) signaling pathway (AID 1224843; calls by dose curve; also: nearly all actives have a fitted effect of over 45% in size; also: potency is read from the fitted curve at half-maximal effect)
How it was run: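 Screening of the Tox21 10K collection used HEK293 cells engineered with TSHR at 800 cells per well. After a 30-min room-temperature compound exposure, HTRF cAMP reagents were added and fluorescence recorded 1 h later.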

[8] = qHTS assay to identify small molecule agonists of the hypoxia (HIF-1) signaling pathway - cell viability counter screen (AID 1224844; calls by dose curve; also: nearly all actives have a fitted effect of over 50% in size; also: potency is read from the fitted curve at half-maximal effect)
How it was run: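 Cells (HRE-bla ME-180, 2,000 per well) sat 5 hrs at 37C, got compound for 17 hrs, were read for CCF4-AM FRET, and were finally lysed with CellTiter-Glo for a 30 min room-temperature luminescence read.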

[9] = qHTS assay to identify small molecule agonists of H2AX (AID 1224845; active = well fitted activation curve with a large enough effect in the signal ratio in the repeat runs, not every such curve was filed as active; the % refers to the signal ratio)
How it was run: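 Phospho-H2AX Ser139 measured by HTRF (ex 320 nm; em 665 and 620 nm) after 24 hr antibody incubation. Compounds, 15 concentrations, 0.76% DMSO, were applied to CHO-K1 cells for 3hr at 37C before lysis.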

[10] = qHTS assay to identify small molecule agonists of the hypoxia (HIF-1) signaling pathway (AID 1224846; active = well fitted activation curve with a large enough effect in the signal ratio in the repeat runs, not every such curve was filed as active; the % refers to the signal ratio)
How it was run: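 A low-serum medium (0.5% dialyzed FBS) holding 2,000 HRE-bla ME-180 cells per well is preincubated for 5 hrs, dosed with compounds by pintool, and kept a further 17 hrs at 37C, 5% CO2 before CCF4-AM FRET detection of beta-lactamase.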

[11] = qHTS assay to identify small molecule agonists of H2AX - cell viability counter screen (AID 1224847; calls by dose curve; also: nearly all actives have a fitted effect of over 30% in size; also: potency is read from the fitted curve at half-maximal effect)
How it was run: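 Counter-screen for viability: CellTiter-Glo ATP luminescence read after 3 h compound treatment (15-point titration, 0.76% DMSO final) of CHO-K1 cells at 37C, with 30 min room-temperature reagent incubation.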

[12] = qHTS assay to identify small molecule antagonists of the estrogen related receptor (ERR) signaling pathway from Tox21 library (AID 1224848); also: nearly all actives have a fitted effect of over 50% in size; also: potency is read from the fitted curve at half-maximal effect
How it was run: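 Antagonist-mode screen of the Tox21 10K library in an NTP-provided ERR reporter cell line; 18 h compound exposure at 37 C, luminescence measured with ONE-Glo.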

[13] = qHTS assay to identify small molecule agonists of the estrogen related receptor (ERR) signaling pathway from Tox21 library (AID 1224849; calls by dose curve; also: nearly all actives have a fitted effect of over 15% in size); details: ERR reporter cell line, ONE-Glo luciferase, 18 h
How it was run: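 Screening used an NTP-provided ERR luciferase cell line. Compounds in DMSO were added 6 h after seeding and left 18 h at 37 C before a 30 min ONE-Glo step and luminescence reading.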

[14] = qHTS RealTime-Glo MT Cell Viability Assay in HepG2 cells - 24 hour (AID 1224867); also: nearly all actives have a fitted effect of over 50% in size
How it was run: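 Viability was tracked continuously by NanoLuc luminescence from prosubstrate reduced by living HepG2 cells, at successive time points over 40 h of compound exposure. Cells with reagent were preincubated 5 h at 37 °C before compound addition.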

[15] = qHTS RealTime-Glo MT Cell Viability Assay in HEK293 cells - 32 hour (AID 1224868); also: nearly all actives have a fitted effect of over 50% in size; also: potency is read from the fitted curve at half-maximal effect
How it was run: (§1)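 Viability tracked continuously by luminescence as live cells reduce a prosubstrate for NanoLuc; HEK293 cells preincubated 5 h, compound-treated at 37 C, and read at 0, 8, 16, 24, 32 and 40 h.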

[16] = A CellTox Green Cytotoxicity Assay to monitor cytotoxicity in HEK293 cells - 0 hour (AID 1224869); also: nearly all actives have a fitted effect of over 50% in size
How it was run: (§2)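 Fluorescence intensity, read at 0, 8, 16, 24, 32 and 40 h of compound treatment, reflected dye binding to DNA of dead HEK293 cells; compounds (23 nL, DMSO) were added 5 h after plating cells with reagent.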

[17] = A CellTox Green Cytotoxicity Assay to monitor cytotoxicity in HEK293 cells - 40 hour (AID 1224871); also: nearly all actives have a fitted effect of over 45% in size; also: potency is read from the fitted curve at half-maximal effect
How it was run: as §2

[18] = qHTS RealTime-Glo MT Cell Viability Assay in HEK293 cells - 16 hour (AID 1224872); also: nearly all actives have a fitted effect of over 50% in size; also: potency is read from the fitted curve at half-maximal effect
How it was run: as §1

[19] = qHTS assay to identify small molecule agonists of the constitutive androstane receptor (CAR) signaling pathway - cell viability counter screen (AID 1224836); also: nearly all actives have a fitted effect of over 45% in size; also: potency is read from the fitted curve at half-maximal effect
How it was run: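 Cell viability multiplexed with the CAR agonist screen: CellTiter-Fluor fluorescence after 23 hr at 37 C. HepG2-CYP2B6-hCAR cells got compounds at 15 concentrations with PK11195 at 0.75 uM final.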

[20] = qHTS RealTime-Glo MT Cell Viability Assay in HepG2 cells - 40 hour (AID 1224870); also: nearly all actives have a fitted effect of over 50% in size; also: potency is read from the fitted curve at half-maximal effect
How it was run: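 Real-time viability: cells seeded at 600 per well together with NanoLuc and cell-permeant prosubstrate, compounds added after 5 h incubation. Luminescence tracked at 0, 8, 16, 24, 32 and 40 h of exposure.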
% is scaled to controls: 0 for no effect and ±100 for the full control effect.

Chain of Nuclear receptor subfamily 1 group I member 3 (Homo sapiens) (Q14994 whole entry, looked up): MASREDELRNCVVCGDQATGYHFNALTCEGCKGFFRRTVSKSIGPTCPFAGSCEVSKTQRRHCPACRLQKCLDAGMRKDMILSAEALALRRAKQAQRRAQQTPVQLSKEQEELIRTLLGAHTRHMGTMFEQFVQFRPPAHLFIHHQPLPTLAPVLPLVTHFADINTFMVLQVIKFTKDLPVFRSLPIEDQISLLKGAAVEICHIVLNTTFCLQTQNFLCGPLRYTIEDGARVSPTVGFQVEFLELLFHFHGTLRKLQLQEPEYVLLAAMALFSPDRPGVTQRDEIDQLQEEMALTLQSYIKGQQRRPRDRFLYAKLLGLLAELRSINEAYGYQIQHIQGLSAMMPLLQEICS
Chain of Thyrotropin receptor (Homo sapiens) (P16473 whole entry, looked up): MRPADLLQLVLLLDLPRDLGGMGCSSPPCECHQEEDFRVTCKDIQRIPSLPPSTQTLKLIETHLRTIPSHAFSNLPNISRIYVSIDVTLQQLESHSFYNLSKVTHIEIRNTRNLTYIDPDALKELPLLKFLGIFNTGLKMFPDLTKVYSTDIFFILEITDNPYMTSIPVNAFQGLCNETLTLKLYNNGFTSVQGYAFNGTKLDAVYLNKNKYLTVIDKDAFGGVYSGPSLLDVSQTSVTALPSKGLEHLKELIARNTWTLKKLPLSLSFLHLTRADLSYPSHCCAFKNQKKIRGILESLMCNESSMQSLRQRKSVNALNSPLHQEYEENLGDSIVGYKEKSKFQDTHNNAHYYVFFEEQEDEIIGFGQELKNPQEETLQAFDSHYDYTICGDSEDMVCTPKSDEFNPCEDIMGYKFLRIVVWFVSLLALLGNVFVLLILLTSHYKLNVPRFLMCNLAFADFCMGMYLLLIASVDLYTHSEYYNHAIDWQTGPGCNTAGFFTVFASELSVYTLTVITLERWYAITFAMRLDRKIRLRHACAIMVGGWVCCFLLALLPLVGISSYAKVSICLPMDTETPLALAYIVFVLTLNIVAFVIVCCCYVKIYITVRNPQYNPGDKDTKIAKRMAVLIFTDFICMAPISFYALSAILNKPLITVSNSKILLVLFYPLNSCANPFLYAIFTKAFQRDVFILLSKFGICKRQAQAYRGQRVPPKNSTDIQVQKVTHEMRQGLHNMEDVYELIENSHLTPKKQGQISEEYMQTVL

COc1cc(C)ccc1O
inactive: Potency [1] | Potency [2] | Potency [3] | Potency [4] | Potency [5] | Potency [6] | Potency [7] | Potency [8] | Potency [9] | Potency [10] | Potency [11] | Potency [12] | activity change, positive = activation ([13]; at 92.4 µM (top of the series)) 5.96% | Potency [14] | Potency [15] | Potency [16] | Potency [17] | Potency [18]

CCN(CC)c1ccc2c(-c3ccc(S(=O)(=O)O)cc3S(=O)(=O)[O-])c3ccc(=[N+](CC)CC)cc-3oc2c1
active: Potency [1] 28.2 µM | Potency [2] 28.2 µM | Potency [4] 28.2 µM | Potency [5] 28.2 µM | Potency [11] 20.7 µM | Potency [12] 35.5 µM
inactive: Potency [3] | Potency [6] | Potency [8] | Potency [10] | activity change, positive = activation ([13]; at 92.4 µM (top of the series)) -38.9% | Potency [14] | Potency [15] | Potency [16] | Potency [17] | Potency [18]

O=S(=O)(O)c1ccc(N=Nc2c(O)ccc3ccccc23)cc1
inactive: Potency [2] | Potency [3] | Potency [10] | Potency [16] | Potency [17] | Potency [18]
active: Potency [1] 30.6 µM | Potency [4] 48.6 µM | Potency [8] 12.3 µM

COc1cc(S(=O)(=O)O)c(C)cc1N=Nc1c(O)ccc2cc(S(=O)(=O)O)ccc12
active: Potency [19] 30.6 µM | Potency [4] 27.3 µM | Potency [11] 45 µM
inactive: Potency [3] | Potency [7] | Potency [8] | Potency [10] | activity change, positive = activation ([13]; at 92.4 µM (top of the series)) -21.5% | Potency [15] | Potency [16] | Potency [20] | Potency [17] | Potency [18]

CCCC(=O)OCOC(=O)C1=C(C)NC(C)=C(C(=O)OC)C1c1cccc(Cl)c1Cl (stereo unspecified)
inactive: Potency [1] | Potency [4] | Potency [7] | Potency [8] | Potency [9] | Potency [10] | Potency [11] | Potency [14] | Potency [15] | Potency [16] | Potency [20] | Potency [17] | Potency [18]

CCC(COC(=O)CCS)(COC(=O)CCS)COC(=O)CCS
inactive: Potency [1] | Potency [2] | Potency [3] | Potency [4] | Potency [5] | Potency [7] | Potency [8] | Potency [9] | Potency [10] | Potency [11] | Potency [12] | activity change, positive = activation ([13]; at 92.4 µM (top of the series)) 4.52% | Potency [15] | Potency [16] | Potency [17]

CCCCN(CCCC)CC(O)c1cc(Cl)cc2c1-c1ccc(Cl)cc1/C2=C/c1ccc(Cl)cc1 (stereo unspecified)
inactive: Potency [19] | Potency [2] | Potency [5] | Potency [6] | Potency [7] | Potency [8] | Potency [10] | activity change, positive = activation ([13]; at 42.5 µM (top of the series)) -23.2% | Potency [15] | Potency [16] | Potency [17] | Potency [18]

CC(C)(C)c1csc(-c2cc3cc(OCc4ccccc4CC(=O)O)ccc3o2)n1
active: Potency [11] 113 µM | Potency [15] 38.9 µM | Potency [17] 54.9 µM
inactive: Potency [1] | Potency [2] | Potency [4] | Potency [7] | Potency [14] | Potency [16] | Potency [20]

FC(F)(F)c1cccc(Cl)c1
inactive: Potency [1] | Potency [2] | Potency [3] | Potency [4] | Potency [7] | Potency [8] | Potency [9] | Potency [10] | Potency [11] | Potency [15] | Potency [16] | Potency [17]

Cc1cc(C(C#N)c2ccc(Cl)cc2)c(Cl)cc1NC(=O)c1cc(I)cc(I)c1O (stereo unspecified)
active: Potency [12] 26.6 µM
inactive: Potency [19] | Potency [4] | Potency [6] | Potency [8] | Potency [9] | activity change, positive = activation ([13]; at 42.5 µM (top of the series)) -52.3% | Potency [14] | Potency [15] | Potency [16] | Potency [20] | Potency [17] | Potency [18]

CN(C)[C@@H](CCOc1cccc2ccccc12)c1ccccc1
inactive: Potency [1] | Potency [2] | Potency [3] | Potency [5] | Potency [10] | activity change, positive = activation ([13]; at 42.5 µM (top of the series)) -27.2% | Potency [16]
active: Potency [7] 33.5 µM

COc1ccc(-c2coc3cc(O)ccc3c2=O)cc1
inactive: Potency [19] | Potency [4] | Potency [7] | Potency [8] | Potency [9] | Potency [10] | Potency [11] | Potency [15] | Potency [20] | Potency [17] | Potency [18]

O=c1oc2cc(O)ccc2c2oc3cc(O)ccc3c12
active: Potency [6] 58.6 µM | Potency [18] 21 µM
inactive: Potency [1] | Potency [2] | Potency [4] | Potency [5] | Potency [8] | Potency [11] | Potency [12] | Potency [14] | Potency [16] | Potency [20] | Potency [17]

CC(=O)c1ccc(C(C)=O)cc1
inactive: Potency [1] | Potency [2] | Potency [3] | Potency [4] | Potency [5] | Potency [6] | Potency [7] | Potency [8] | Potency [9] | Potency [10] | Potency [11] | Potency [12] | activity change, positive = activation ([13]; at 92.4 µM (top of the series)) -2.27% | Potency [15] | Potency [16] | Potency [20] | Potency [17] | Potency [18]

CCN(CC)C(=O)c1cc(S(=O)(=O)Cc2ccccc2)c(N2CCC(c3ccccc3)CC2)cc1N(CC)CCN(C)C
inactive: Potency [3] | Potency [6] | Potency [10] | activity change, positive = activation ([13]; at 42.5 µM (top of the series)) -79.2% | Potency [16]
active: Potency [19] 21.4 µM | Potency [4] 21.4 µM | Potency [8] 10.8 µM | Potency [11] 31.5 µM | Potency [12] 21.4 µM | Potency [15] 8.61 µM | Potency [20] 13.6 µM | Potency [17] 17.2 µM | Potency [18] 15.3 µM

Nc1cc(Cl)c(O)c(Cl)c1
inactive: Potency [1] | Potency [2] | Potency [4] | Potency [5] | Potency [6] | Potency [10] | Potency [12] | activity change, positive = activation ([13]; at 92.4 µM (top of the series)) -4.45% | Potency [14] | Potency [20] | Potency [18]
